The source of these data is PubChem BioAssay (EPA / NIEHS).

The structures appear in SMILES notation. Activity calls are given as the source filed them. How the source made its calls: active means hit-call score of the fitted dose curve at least 0.9, where 1 is the maximum; inactive means score below 0.9.

Read-out in assay [1]: Interleukin-8 (IL8), CXCL8 (gene 3576)
Nature of the assay: BSK_CASM3C_IL8: BioMAP Diversity Plus: CASM3C Assay for Interleukin-8 (IL8) Biomarker Activity (AID 2283042).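 Further: IL-8 protein level quantified by ELISA.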 The conditions noted are these: primary human coronary artery smooth muscle cells; actives raise or lower the signal.

Read-out in assay [2]: Human Leukocyte Antigen - DR isotype (HLADR), HLA-DRA (gene 3122)
Description: BSK_CASM3C_HLADR: BioMAP Diversity Plus: CASM3C Assay for Human Leukocyte Antigen - DR isotype (HLADR) Biomarker Activity (AID 2283043).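 Further: cell-surface HLA-DR protein level quantified by ELISA.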 The note with it: primary human coronary artery smooth muscle cells; actives raise or lower the signal.

Read-out in assay [3]: Macrophage colony-stimulating factor (MCSF), CSF1 (gene 1435)
Description: BSK_CASM3C_MCSF: BioMAP Diversity Plus: CASM3C Assay for Macrophage colony-stimulating factor (MCSF) Biomarker Activity (AID 2283044).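 Further: M-CSF protein amount quantified by ELISA after 24 h exposure.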 The conditions noted are these: primary human coronary artery smooth muscle cells; actives raise or lower the signal.

Read-out in assay [4]: Low-density lipoprotein receptor (LDLR), LDLR (gene 3949)
Description: BSK_CASM3C_LDLR: BioMAP Diversity Plus: CASM3C Assay for Low-density lipoprotein receptor (LDLR) Biomarker Activity (AID 2283045).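 Further: LDLR protein level on the cell surface quantified by ELISA.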 The conditions noted are these: primary human coronary artery smooth muscle cells; actives raise or lower the signal.

Read-out in assay [5]: Monocyte Chemoattractant Protein-1 (MCP1), CCL2 (gene 6347)
Description: BSK_CASM3C_MCP1: BioMAP Diversity Plus: CASM3C Assay for Monocyte Chemoattractant Protein-1 (MCP1) Biomarker Activity (AID 2283046).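 Further: MCP-1 level quantified by ELISA 24 h after dosing.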 The conditions noted are these: primary human coronary artery smooth muscle cells; actives raise or lower the signal.

Assay [6] is described as follows: BSK_CASM3C_Proliferation: Cell Proliferation Assessment in the BioMAP Diversity Plus: CASM3C Assay (AID 2283047).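 Further: sulforhodamine B total protein stain as relative cell number at 560 nm; sub-confluent cells exposed 48 h before staining; fitted both ways against DMSO so gain or loss of cell number.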 The note with it: primary human coronary artery smooth muscle cells.
Read-out in assay [7]: Monokine induced gamma interferon (MIG), CXCL9 (gene 4283)
Description: BSK_CASM3C_MIG: BioMAP Diversity Plus: CASM3C Assay for Monokine induced gamma interferon (MIG) Biomarker Activity (AID 2283048).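 Further: MIG protein level measured by ELISA.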 The note with it: primary human coronary artery smooth muscle cells; actives raise or lower the signal.

Read-out in assay [8]: serum amyloid A (SAA), SAA1 (gene 6288)
Description: BSK_CASM3C_SAA: BioMAP Diversity Plus: CASM3C Assay for serum amyloid A (SAA) Biomarker Activity (AID 2283049).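 Further: SAA protein level quantified by ELISA.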 The conditions noted are these: primary human coronary artery smooth muscle cells; actives raise or lower the signal.

The nature of assay [9]: BSK_CASM3C_SRB: Viability Assessment in the BioMAP Diversity Plus: CASM3C Assay (AID 2283050).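 Further: total protein by SRB staining as cytotoxicity measure in parallel cultures; cells exposed to compound for 24 h.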 The note with it: primary human coronary artery smooth muscle cells.
Read-out in assay [10]: Thrombomodulin, THBD (gene 7056)
Nature of the assay: BSK_CASM3C_Thrombomodulin: BioMAP Diversity Plus: CASM3C Assay for Thrombomodulin Biomarker Activity (AID 2283051).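 Further: thrombomodulin protein level measured by ELISA 24 h after dosing.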 The conditions noted are these: primary human coronary artery smooth muscle cells; actives raise or lower the signal.

As a reminder, the AC50 is the midpoint of the concentration-response curve, whichever way the signal moves. On to `OC(c1ccc(Cl)cc1)(c1ccc(Cl)cc1)C(Cl)(Cl)Cl`, for which the AC50 in [1] was 33.4 µM (active); in [3], 36.2 µM (active); in [5], 35.2 µM (active); in assay [6], 30.4 µM (active); in assay [7] it was 31.3 µM (active); in assay [8] it was 32.2 µM (active). Further, the figures for the AC50 in [9] and in assay [10] were 35.2 µM (active) and 33.1 µM (active), respectively. In addition, the outcome in assay [2] and in assay [4] was inactive.
In the case of `Nc1c(Cl)c(F)nc(OCC(=O)O)c1Cl`, the outcome in assay [1], in [2], in [3], in [4], in assay [5] and in assay [6] was inactive. The result in assay [7], in assay [8], in assay [9] and in assay [10] was inactive.
Take `CCCCC(O)(Cn1cncn1)c1ccc(Cl)cc1Cl` (centres undefined): the outcome in assay [1], in assay [2], in assay [3], in assay [4], in [5] and in assay [6] was inactive. For the same molecule, the result in assay [7], in [8], in assay [9] and in assay [10] was inactive.
With `CNC(=O)N(C)c1nnc(C(C)(C)C)s1`, the result in [1], in assay [2], in [3], in [4], in assay [5] and in assay [6] was inactive. In addition, the result in [7], in assay [8], in [9] and in assay [10] was inactive.
`CCCC(=NOCC)C1=C(O)CC(CC(C)SCC)CC1=O` (centres undefined): the outcome in [1], in assay [2], in [3], in assay [4], in [5] and in assay [6] was inactive. For the same molecule, the result in assay [7], in assay [8], in assay [9] and in assay [10] was inactive.
Consider `CO/N=C(/C1=NOCCO1)c1ccccc1Oc1ncnc(Oc2ccccc2Cl)c1F`, for which the outcome in assay [1], in assay [2], in assay [3], in [5], in assay [7] and in assay [8] was inactive. The result in [9] and in assay [10] was inactive. In addition, the AC50 in assay [4] was 13.5 µM (active); in assay [6], 12.9 µM (active).
On to `Clc1cccc(C(Cl)(Cl)Cl)n1`, for which the outcome in [1], in [2], in assay [3], in assay [4], in [5] and in [6] was inactive. In addition, the outcome in assay [7], in [8], in assay [9] and in assay [10] was inactive.
As for `COC(=O)NS(=O)(=O)c1ccc(N)cc1`, the outcome in [1], in assay [2], in assay [3], in assay [4], in assay [5] and in [6] was inactive. Moreover, the result in assay [7], in assay [8], in assay [9] and in assay [10] was inactive.
For `CC(C)N1C(=O)c2ccccc2NS1(=O)=O`, the outcome in assay [1], in [2], in assay [3], in assay [4], in assay [6] and in assay [7] was inactive. The result in assay [8], in [9] and in [10] was inactive.
As to `O=c1n(Cl)c(=O)n(Cl)c(=O)n1Cl`, the outcome in assay [1], in [2], in assay [3], in [4], in assay [5] and in [6] was inactive. In addition, the outcome in [7], in [8] and in assay [9] was inactive. For the same molecule, the AC50 in assay [10] was 12.7 µM (active).
`CS(=O)(=O)c1cc(C(F)(F)F)ccc1C(=O)c1cnoc1C1CC1`: the outcome in assay [1], in [2], in assay [3], in assay [4], in [5] and in assay [6] was inactive. The result in assay [7], in assay [8], in [9] and in [10] was inactive.
With `N#CN=C1SCCN1Cc1ccc(Cl)nc1`, the result in [1], in assay [2], in [3], in assay [4], in assay [5] and in [6] was inactive. Also, the outcome in assay [7], in assay [8], in assay [9] and in assay [10] was inactive.
Regarding `COCc1cnc(C2=NC(C)(C(C)C)C(=O)N2)c(C(=O)O)c1` (centres undefined), the outcome in assay [1], in assay [2], in assay [3], in assay [4], in [5] and in assay [6] was inactive. Further, the result in assay [7], in assay [8], in assay [9] and in [10] was inactive.
As to `O=P(O)(O)CCCl`, the result in [1], in assay [2], in assay [3], in [4], in assay [5] and in assay [6] was inactive. For the same molecule, the result in assay [7], in assay [8], in assay [9] and in assay [10] was inactive.
Turning to `CCCCC(C#N)(Cn1cncn1)c1ccc(Cl)cc1` (centres undefined), the outcome in [1], in [2], in assay [3], in [4], in assay [5] and in assay [6] was inactive. For the same molecule, the outcome in [7], in [8], in assay [9] and in [10] was inactive.
Consider `CC1(C)C(C(=O)OC(C#N)c2cccc(Oc3ccccc3)c2)C1(C)C` (centres undefined), for which the result in assay [1], in assay [2], in assay [3], in assay [4], in assay [5] and in [7] was inactive. The result in [8] and in assay [9] was inactive. Moreover, the values for the AC50 in assay [6] and in [10] were 13.2 µM (active) and 16 µM (active), respectively.
Take `C=C(C)CN(CC)c1c([N+](=O)[O-])cc(C(F)(F)F)cc1[N+](=O)[O-]`: the outcome in assay [1], in assay [2], in assay [3], in assay [4], in assay [5] and in assay [6] was inactive. The outcome in assay [7], in assay [8], in assay [9] and in assay [10] was inactive.
As for `O=C1C2CC=CCC2C(=O)N1SC(Cl)(Cl)Cl` (centres undefined), the AC50 in assay [1] was 31.7 µM (active); in assay [2] it was 13.4 µM (active); in [3] it was 28.9 µM (active); in [5], 31.7 µM (active); in assay [6], 7.03 µM (active); in [7], 34.9 µM (active). For the same molecule, the AC50 in assay [8] is 35 µM (active); in assay [9] it was 29.5 µM (active); in assay [10], 4.74 µM (active). Moreover, the result in [4] was inactive.
